# Among all 330,000 compounds or so, about 4,900 (1.5%) were called active. The entries come from a sample that favours actives as a whole. Values without a mark were called inactive.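 How the source made its calls: active means inhibition above about 50% at the single test dose (limit read from the data); inactive means the rest.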
# Target: Sentrin-specific protease 7 (Homo sapiens) (UniProt Q9BQF6)
# Assay: SENP7 protease inhibitors, primary screen, biochemical, luminescence, uHTS (AID 434973);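 further: plate controls were DMSO with enzyme for no effect and no enzyme buffer wells for full effect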
# Conditions: recombinant SENP7, Z-RLRGG-aminoluciferin luminescence, 40 min; at 5 µM; hits give high values
row,Compound,inhibition
1,COC(=O)c1oc2ccc(Br)cc2c1NC(C)=O,-6.53%
2,[O-][N+]12CCCCC1CCCC2CO (centres undefined),5.46%
3,COC(=O)c1ccc([C@@H](O)[C@H](C)C(=O)CC(=O)OC(C)(C)C)cc1,6.36%
4,N/C(=N\OC(=O)c1ccc([N+](=O)[O-])cc1)c1ccccn1,94.8% (active)
5,N#C/C=C/N1CCN(Cc2ccc3c(c2)OCO3)CC1,-6.74%
6,CC(=O)Nc1ccc(CN2CCC(Oc3ccc(C(=O)N4CCCC4)cc3)CC2)cc1,0.753%
7,Cc1c(C(=O)Nc2ccccn2)oc2ccc(Br)cc12,65.6% (active)
8,O=C(NCCC1=CCCCC1)c1ccc(-n2cncn2)cc1,-9.22%
9,CN(C)c1ccc(-c2nnc(-c3cccnc3)o2)cc1,8.14%
10,O=C(Nc1ccc(NC(=O)c2ccc3c(c2)OCO3)cc1)c1cccc(Cl)c1,1.85%
11,O=c1oc2cc(O)ccc2cc1-c1ccc(F)cc1,100% (active)
12,COc1ccc(S(=O)(=O)n2nc(C)c(S(=O)(=O)N3CCOCC3)c2C)cc1,-1.04%
13,COc1ccc(C(=O)NC2=NCCS2)c(OC)c1,24.6%
14,O=S(=O)(c1ccc(F)cc1)N1CCN(C(=S)NCc2ccco2)CC1,-0.183%
15,CC(=O)c1sc(NC(=O)CCN2C(=O)C3CC=CCC3C2=O)nc1-c1ccccc1 (centres undefined),0.528%
16,COc1ccc(/C=N/Nc2ccccc2C(=O)O)cc1,94.3% (active)
17,COc1ccc(/C=C/c2noc(-c3ccccc3OC(C)=O)n2)cc1,87.9% (active)
18,CSc1ccc(/C=N\NC(=O)CC(=O)NC(C)C)cc1,4.98%
19,Cc1cccc(NC(=O)/C=C/c2ccc3c(c2)OCO3)n1,78% (active)
20,O=C(Nc1ccc(Cl)cn1)c1cnn2cccnc12,27.2%
21,Cn1c(-c2ccco2)nc2cc3ccccc3cc21,98.5% (active)
22,CCn1nccc1C(=O)Nc1ccc(S(=O)(=O)NC23CC4CC(CC(C4)C2)C3)cc1,-4.42%
23,CCCCC/C=C/C1=CC(=O)C[C@H](c2ccc(Cl)cc2)C1,2.82%
24,Cc1nc2ccccc2nc1N/N=C/c1ccc(O)cc1O,7.72%
25,Cn1c(Nc2cccc(Cl)c2)nc2ccccc21,4.17%
26,O=C(Cn1c(=S)nc2ccccn21)N1CCc2ccccc2C1,-0.589%
27,COc1ccc(C(CNCC(=O)Nc2ccccc2F)N(C)C)cc1 (centres undefined),2.72%
28,Cc1[nH]n(C)c(=O)c1N=Nc1ccc(S(C)(=O)=O)cc1,0%
29,C/C(=N\Nc1nncc2ccccc12)c1ccc(Cl)c([N+](=O)[O-])c1,5.32%

# Source: PubChem BioAssay AID434973 (Sanford-Burnham Center for Chemical Genomics, 2010)
